Inconclusive results are not listed. Calls of active or inactive are those of the source. Unless noted, calls follow the shape of the dose curve; as a rule, active = well fitted curve in the direction sought with a large enough effect; inconclusive = small, poorly fitted or top-dose-only effect, or another doubt; inactive = no such curve, though single readings can be large; an effect the other way counts as inactive or inconclusive.

The nature of experiment [1]: Validation screen for small molecules that induce genotoxicity in human embryonic kidney (HEK293T) cells expressing luciferase-tagged ELG1 (AID 493106). Also: potency is read from the fitted curve at half-maximal effect. In a few lines:
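Reporter-gene quantitative HTS in HEK293T cells carrying luciferase-tagged ELG1, whose level climbs under genotoxic stress. Compound exposure lasts 16 hr at 37 °C before luciferase detection.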

For experiment [2], the target named is ATPase family AAA domain-containing protein 5 (Homo sapiens) (UniProt Q96QE3). Briefly: Validation screen for small molecules that inhibit ELG1-dependent DNA repair in human embryonic kidney (HEK293T) cells expressing luciferase-tagged ELG1 (AID 493107). Also: nearly all actives have a fitted effect of over 70% in size. Also: potency is read from the fitted curve at half-maximal effect. The gist of the method:
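Quantitative HTS in HEK293T cells carrying luciferase-tagged ELG1, stimulated with 5-fluorouridine alongside compound for 16 hr. Loss of luciferase signal marks inhibition of ELG1 response.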

A short description of experiment [3]: Nrf2 qHTS screen for inhibitors: Validation (AID 493153; active = well fitted inhibition curve with a large enough effect in the main read-out, with a control signal flat, not every such curve was filed as active). The note with it: Potency: luciferase luminescence; viability change: measured here: cytotoxicity max response. The gist of the method:
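Dose-response validation uses reporter A549 cells with firefly luciferase under an antioxidant response element. Compounds stay on cells 18-24 h at 37°C, and luminescence indicates Nrf2-driven transcription.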

Experiment [4] in a line: qHTS for Inhibitors of Cell Surface uPA Generation: Validation Assay (AID 493164).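 Also: RAW 264.7 macrophage cells exposed to compound for 18 h; 0% is about no effect.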 The gist of the method: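 RAW 264.7, 4000 cells/well, o/n plating; cpd 7-pt 1:5 dilution 2.45 nM–38.3 uM final; 18 h, 37 C/5% CO2; ATP-Lite, 5 s luminescence exposure.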
(Quantitative high-throughput screening tests each substance at several concentrations.)

For experiment [5], the target named is Peptidyl-prolyl cis-trans isomerase NIMA-interacting 1 (Homo sapiens) (UniProt Q13526). Briefly: qHTS Validation Assay to Find Inhibitors of Pin1 (AID 504536; active = well fitted inhibition curve with a large enough effect in the polarisation, with a control signal flat, not every such curve was filed as active; the % refers to the polarisation;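 also: 0% = full Pin1 enzyme wells and -100% = no-enzyme wells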). The gist of the method:
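Fluorescence polarization competition: compounds (titration) displace HiFluor-488-labeled Pin1-1b peptide from Pin1 (0.3 uM final) in pH 7.5 HEPES buffer with DTT, 10 min at room temperature; %Activity normalized to no-enzyme wells, curves fitted.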

Experiment [6] has as its target Phosphoglycerate kinase, glycosomal (Trypanosoma brucei brucei) (UniProt P07378). As to the kind of experiment: qHTS Validation Assay to Find Inhibitors of Phosphoglycerate Kinase (AID 504547).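 Also: control wells lack PGK and mark full inhibition.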 In a few lines:
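PGK activity was coupled to GAPDH (100nM final), which generates the unstable substrate 1,3-bisphosphoglycerate in-well. Reactions ran 60 minutes at room temperature in 100mM TEA pH 7.6, 5mM MgCl2, 0.01% Tween-20, then Kinase-Glo Plus luminescence was read.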

Experiment [7] concerns the target phosphoglycerate mutase (Leishmania major) (UniProt Q4Q090). As to the kind of experiment: qHTS Validation Assay to Find Inhibitors of Phosphoglycerate Mutase (AID 504548).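 Also: end-point luminescence from Kinase-GloPlus after the PGAM reaction; series mostly up to about 58 µM; % is scaled to controls: 0 for no effect and ±100 for the full control effect.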 In a few lines:
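Inhibition of L. major PGAM was assessed by Kinase-GloPlus luminescence following a 45-minute room-temperature reaction with enzyme at 1.25nM final.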

Experiment [8] has as its target Ubiquitin carboxyl-terminal hydrolase 1 (Homo sapiens) (UniProt O94782). As to the kind of experiment: Inhibitors of USP1/UAF1: Pilot qHTS (AID 504865).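 Also: rhodamine fluorescence freed from ubiquitin-rhodamine substrate followed over time; top concentration of the series differs between compounds; % is scaled to controls: 0 for no effect and ±100 for the full control effect; nearly all actives have a fitted effect of over 35% in size.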 In a few lines: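 In 50mM HEPES pH 7.8 containing 0.5mM EDTA, 1mM TCEP, 0.1 mg/ml BSA and 0.01% Tween-20, 1nM USP1/UAF1 is exposed to compound for 15 min, then Ub-Rho (150nM final) is added and fluorescence is read over time.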

The nature of experiment [9]: qHTS for Inhibitors of ATXN expression: Validation of Cytotoxic Assay (AID 588349).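 Also: cells exposed to compound for 72 hr; % is scaled to controls: 0 for no effect and ±100 for the full control effect.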 In a few lines:
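HEK293, compound dose series, 72 hr / 37 degrees C; viability via CellTiter Glo (intracellular ATP).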

The nature of experiment [10]: qHTS for Inhibitors of ATXN expression: Validation (AID 588378). Also: series mostly up to about 57 µM; % is scaled to controls: 0 for no effect and ±100 for the full control effect; nearly all actives have a fitted effect of over 75% in size. The gist of the method:
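Compounds were pinned onto attached HEK293 cells carrying an ATXN2-firefly luciferase construct and incubated 24 hrs at 37 degrees C. Each well then received a fluorescent viability reagent followed by luciferase substrate for end-point luminescence.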

The target of experiment [11] is Galactokinase (Homo sapiens) (UniProt P51570). Briefly: qHTS Validation Assay for Inhibitors of Human Galactokinase (GALK) (AID 493189). Also: 0% is about no effect. The gist of the method:
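5 nM GALK / 100 uM galactose / 35 uM ATP, 20 mM HEPES pH8.0, 5 mM MgCl2, 60 mM NaCl, 1 mM DTT, 0.01% BSA (final). RT 1 h; Kinase-Glo Plus luminescence.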

The nature of experiment [12]: Validation screen for small molecules that induce DNA re-replication in SW480 colon adenocarcinoma cells (AID 504364). Also: 0% is about no effect. In a few lines: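 Cells are treated 48 hr with test compound, stained 40 min with Hoechst at 37 C, and scanned for nuclear fluorescence; compounds inducing re-replication increase nuclei with elevated intensity.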
Experiment [13] addresses DNA dC->dU-editing enzyme APOBEC-3G (Homo sapiens) (UniProt Q9HC16). Briefly: qHTS for inhibitors of Vif-A3G interactions: Validation (AID 588379). Also: 0% is about no effect. The gist of the method: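 HeLa cells stably expressing Vif and A3G-eYFP, 700 cells/well, incubated overnight at 37 deg C, then exposed to compound overnight at 37 deg C. Inhibition of Vif-mediated degradation read as increased yellow fluorescence (Ex 488/Em 500-530) by laser-scanning cytometry.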

The target in experiment [14] is Estrogen receptor (Homo sapiens) (UniProt P03372). As to the kind of experiment: qHTS assay for small molecule agonists of estrogen receptor alpha signaling (AID 588514; calls by dose curve; also: nearly all actives have a fitted effect of over 70% in size; also: potency is read from the fitted curve at half-maximal effect;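 as to activation: 0% = vehicle only and 100% = reference agonist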). In a few lines: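 Reporter-gene assay. […] controls beta-lactamase in HEK 293 GripTite cells; after 18 hrs with compound, CCF4 substrate is added for 2 hrs and fluorescence is read.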

The target of experiment [15] is Thyrotropin-releasing hormone receptor (Homo sapiens) (UniProt P34981). As to the kind of experiment: qHTS for Small Molecule Agonists and Allosteric Enhancers of Human TRH Receptor: Validation Screen for Agonists (AID 493127;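 active = calcium activation more than 3 SD above the typical response in the agonist read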;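 also: intracellular calcium rise by fluo-8 fluorescence before TRH EC20 addition; 0% is about no effect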). The note with it: TRH receptor agonist cell assay; at 2 µM; stronger effect = higher value. In a few lines: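 Gq-coupled calcium mobilization in TRHR cells after compound addition, monitored kinetically with fluo-8 dye on an FDSS reader.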

The target of experiment [16] is Estrogen receptor (Homo sapiens) (UniProt P03372). Briefly: qHTS assay for small molecule antagonists of estrogen receptor alpha signaling (AID 588513; active = well fitted curve in the direction sought with a large enough effect in the signal ratio, with a control signal flat, not every such curve was filed as active; the % refers to the signal ratio; also: % is scaled to controls: 0 for no effect and ±100 for the full control effect). The gist of the method: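 Fluorescence from CCF4 substrate after 2 h at room temperature gave reporter activity; cells had been exposed to compound and 0.5nM 17-beta-estradiol for 18 h at 37 C. Hill-equation fitting yielded IC50 and maximal response.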

Experiment [17] deals with Androgen receptor (Homo sapiens) (UniProt P10275). Briefly: qHTS assay for small molecule agonists of androgen receptor signaling (AID 588515; active = well fitted curve in the direction sought with a large enough effect in the signal ratio, with a control signal flat; the % refers to the signal ratio; also: potency is read from the fitted curve at half-maximal effect). The note with it: AR-UAS-bla HEK293, beta-lactamase ratio, agonist 16 h; activation: stronger effect = higher value. In a few lines:
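EC50 and efficacy came from Hill fits of titrations (up to 92 uM) normalized to 30 nM R1881 as 100% and DMSO as 0%. Compound exposure was 16 h at 37 C on AR-UAS-bla HEK293 cells, with a 405/460/530 nm CCF4 fluorescence read.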

The target in experiment [18] is Bile acid receptor (Homo sapiens) (UniProt Q96RI1). Briefly: qHTS assay for small molecule antagonists of farnesoid X receptor signaling (AID 588526; calls by dose curve; also: % is scaled to controls: 0 for no effect and ±100 for the full control effect). The gist of the method: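 Antagonist mode: titrated compounds tested against chenodeoxycholic acid stimulation (normalized to 50 uM CDCA and DMSO) in GeneBLAzer HEK293T cells for 16 h. Beta-lactamase read by CCF4 fluorescence; IC50 from Hill fits.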

Galactokinase (Homo sapiens), sequence (P51570 whole entry, looked up): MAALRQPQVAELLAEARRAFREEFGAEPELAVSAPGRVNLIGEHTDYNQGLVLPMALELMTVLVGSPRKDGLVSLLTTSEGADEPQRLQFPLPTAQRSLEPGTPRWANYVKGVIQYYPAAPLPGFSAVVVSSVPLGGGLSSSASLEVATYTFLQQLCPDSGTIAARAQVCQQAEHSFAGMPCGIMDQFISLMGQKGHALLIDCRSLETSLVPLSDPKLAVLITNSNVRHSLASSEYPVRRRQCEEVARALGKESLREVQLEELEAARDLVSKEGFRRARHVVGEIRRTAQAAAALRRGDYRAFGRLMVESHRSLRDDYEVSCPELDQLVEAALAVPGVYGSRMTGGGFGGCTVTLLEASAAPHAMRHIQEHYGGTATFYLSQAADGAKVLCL
Estrogen receptor (Homo sapiens), sequence (P03372 whole entry, looked up): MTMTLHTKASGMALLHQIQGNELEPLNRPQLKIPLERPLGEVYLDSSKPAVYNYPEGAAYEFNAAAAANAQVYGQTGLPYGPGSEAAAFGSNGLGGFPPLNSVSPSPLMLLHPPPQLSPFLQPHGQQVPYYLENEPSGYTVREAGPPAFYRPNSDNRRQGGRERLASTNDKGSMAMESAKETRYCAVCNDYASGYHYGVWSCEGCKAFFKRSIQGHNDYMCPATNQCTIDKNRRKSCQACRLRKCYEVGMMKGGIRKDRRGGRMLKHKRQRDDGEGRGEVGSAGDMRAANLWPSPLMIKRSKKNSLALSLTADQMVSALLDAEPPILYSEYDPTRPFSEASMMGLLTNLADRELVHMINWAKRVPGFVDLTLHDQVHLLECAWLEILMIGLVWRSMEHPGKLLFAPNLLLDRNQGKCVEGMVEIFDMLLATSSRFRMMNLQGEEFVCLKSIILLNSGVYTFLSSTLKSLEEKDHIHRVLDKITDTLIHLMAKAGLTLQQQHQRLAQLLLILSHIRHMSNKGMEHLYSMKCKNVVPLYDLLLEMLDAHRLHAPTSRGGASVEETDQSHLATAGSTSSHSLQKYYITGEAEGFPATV
Ubiquitin carboxyl-terminal hydrolase 1 (Homo sapiens), sequence (O94782 whole entry, looked up): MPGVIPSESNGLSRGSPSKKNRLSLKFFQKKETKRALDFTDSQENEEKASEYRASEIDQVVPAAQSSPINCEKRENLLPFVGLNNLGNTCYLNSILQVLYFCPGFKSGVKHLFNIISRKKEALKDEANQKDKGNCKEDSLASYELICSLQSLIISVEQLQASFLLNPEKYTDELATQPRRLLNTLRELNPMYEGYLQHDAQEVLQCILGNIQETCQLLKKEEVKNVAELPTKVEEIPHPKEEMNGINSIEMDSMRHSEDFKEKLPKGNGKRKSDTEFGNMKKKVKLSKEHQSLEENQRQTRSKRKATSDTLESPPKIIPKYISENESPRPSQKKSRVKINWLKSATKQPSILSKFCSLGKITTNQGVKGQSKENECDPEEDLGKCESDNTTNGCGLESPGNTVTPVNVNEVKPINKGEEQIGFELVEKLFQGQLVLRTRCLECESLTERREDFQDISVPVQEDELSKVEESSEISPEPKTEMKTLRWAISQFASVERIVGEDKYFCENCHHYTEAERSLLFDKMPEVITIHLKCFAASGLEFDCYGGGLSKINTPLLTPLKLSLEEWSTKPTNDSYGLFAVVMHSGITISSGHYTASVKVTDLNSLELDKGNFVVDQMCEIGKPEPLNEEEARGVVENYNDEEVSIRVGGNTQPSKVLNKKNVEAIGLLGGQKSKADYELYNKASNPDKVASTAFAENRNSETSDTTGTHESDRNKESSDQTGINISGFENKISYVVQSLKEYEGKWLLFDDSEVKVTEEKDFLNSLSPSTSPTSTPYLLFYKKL
ATPase family AAA domain-containing protein 5 (Homo sapiens), sequence (Q96QE3 whole entry, looked up, the tested form may be a part): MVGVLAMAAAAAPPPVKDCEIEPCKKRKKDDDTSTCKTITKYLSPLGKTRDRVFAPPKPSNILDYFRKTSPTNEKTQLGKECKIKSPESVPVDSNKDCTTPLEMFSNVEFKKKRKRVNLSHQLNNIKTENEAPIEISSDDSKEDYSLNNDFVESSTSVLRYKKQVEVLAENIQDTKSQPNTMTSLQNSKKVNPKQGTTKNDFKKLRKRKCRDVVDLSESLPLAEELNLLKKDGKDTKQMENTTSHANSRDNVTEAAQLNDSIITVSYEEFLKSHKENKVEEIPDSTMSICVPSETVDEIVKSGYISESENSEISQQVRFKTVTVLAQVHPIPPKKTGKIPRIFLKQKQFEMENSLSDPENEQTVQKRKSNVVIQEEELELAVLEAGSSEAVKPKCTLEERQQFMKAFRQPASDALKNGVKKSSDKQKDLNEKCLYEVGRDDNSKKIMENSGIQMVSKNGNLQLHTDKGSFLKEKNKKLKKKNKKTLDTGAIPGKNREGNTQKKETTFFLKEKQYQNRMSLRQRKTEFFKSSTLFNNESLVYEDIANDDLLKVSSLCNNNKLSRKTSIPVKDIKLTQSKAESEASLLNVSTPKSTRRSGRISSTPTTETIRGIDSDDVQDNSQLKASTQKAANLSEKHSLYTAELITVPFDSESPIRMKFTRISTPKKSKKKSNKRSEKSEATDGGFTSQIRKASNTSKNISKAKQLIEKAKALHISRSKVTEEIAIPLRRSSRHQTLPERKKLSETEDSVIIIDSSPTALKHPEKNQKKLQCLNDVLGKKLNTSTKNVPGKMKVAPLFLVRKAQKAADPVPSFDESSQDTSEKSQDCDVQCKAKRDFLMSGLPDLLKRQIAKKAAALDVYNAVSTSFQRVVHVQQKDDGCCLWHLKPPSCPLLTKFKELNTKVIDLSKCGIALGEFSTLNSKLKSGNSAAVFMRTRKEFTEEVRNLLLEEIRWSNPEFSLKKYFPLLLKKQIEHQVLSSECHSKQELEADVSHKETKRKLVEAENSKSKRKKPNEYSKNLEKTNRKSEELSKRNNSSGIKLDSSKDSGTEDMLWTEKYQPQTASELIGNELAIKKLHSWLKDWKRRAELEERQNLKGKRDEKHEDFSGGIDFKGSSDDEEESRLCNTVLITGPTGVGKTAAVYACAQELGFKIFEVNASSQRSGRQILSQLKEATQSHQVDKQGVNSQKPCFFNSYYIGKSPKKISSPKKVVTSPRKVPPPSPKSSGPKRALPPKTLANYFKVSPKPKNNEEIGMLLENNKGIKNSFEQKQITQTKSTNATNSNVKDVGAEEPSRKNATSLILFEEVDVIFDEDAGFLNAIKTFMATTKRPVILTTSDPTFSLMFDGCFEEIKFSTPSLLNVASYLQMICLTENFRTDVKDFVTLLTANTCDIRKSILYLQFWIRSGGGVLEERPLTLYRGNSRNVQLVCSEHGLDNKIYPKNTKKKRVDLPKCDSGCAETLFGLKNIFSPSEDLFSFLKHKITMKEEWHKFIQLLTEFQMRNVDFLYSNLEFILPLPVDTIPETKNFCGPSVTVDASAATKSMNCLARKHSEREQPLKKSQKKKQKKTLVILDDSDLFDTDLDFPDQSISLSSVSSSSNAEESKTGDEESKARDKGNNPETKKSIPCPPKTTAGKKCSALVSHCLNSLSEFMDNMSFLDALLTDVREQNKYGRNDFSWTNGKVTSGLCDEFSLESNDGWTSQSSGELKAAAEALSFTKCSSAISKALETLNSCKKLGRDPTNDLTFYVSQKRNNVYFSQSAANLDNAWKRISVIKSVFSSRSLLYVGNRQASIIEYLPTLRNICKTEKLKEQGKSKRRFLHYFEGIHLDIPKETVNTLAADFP
phosphoglycerate mutase (Leishmania major), sequence (Q4Q090 1-553): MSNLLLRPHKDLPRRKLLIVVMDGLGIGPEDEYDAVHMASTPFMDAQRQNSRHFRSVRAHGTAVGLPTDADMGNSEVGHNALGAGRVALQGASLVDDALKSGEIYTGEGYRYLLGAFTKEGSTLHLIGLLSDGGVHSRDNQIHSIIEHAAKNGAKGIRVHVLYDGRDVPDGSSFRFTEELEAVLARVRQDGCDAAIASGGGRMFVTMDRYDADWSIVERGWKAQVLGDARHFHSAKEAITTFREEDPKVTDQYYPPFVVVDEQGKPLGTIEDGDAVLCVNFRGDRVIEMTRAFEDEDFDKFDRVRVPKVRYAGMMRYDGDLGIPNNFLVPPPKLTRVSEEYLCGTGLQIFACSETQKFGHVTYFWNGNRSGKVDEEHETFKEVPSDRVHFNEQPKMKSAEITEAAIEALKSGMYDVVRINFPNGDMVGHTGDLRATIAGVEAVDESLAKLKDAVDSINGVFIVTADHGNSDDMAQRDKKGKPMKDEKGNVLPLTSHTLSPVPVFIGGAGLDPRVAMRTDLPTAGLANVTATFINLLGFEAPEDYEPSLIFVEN
Peptidyl-prolyl cis-trans isomerase NIMA-interacting 1 (Homo sapiens), sequence (Q13526 whole entry, looked up): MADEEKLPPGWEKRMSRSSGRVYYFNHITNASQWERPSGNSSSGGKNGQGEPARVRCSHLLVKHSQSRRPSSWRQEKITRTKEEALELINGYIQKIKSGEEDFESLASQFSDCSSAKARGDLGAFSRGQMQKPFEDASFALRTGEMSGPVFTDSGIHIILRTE
DNA dC->dU-editing enzyme APOBEC-3G (Homo sapiens), sequence (Q9HC16 whole entry, looked up): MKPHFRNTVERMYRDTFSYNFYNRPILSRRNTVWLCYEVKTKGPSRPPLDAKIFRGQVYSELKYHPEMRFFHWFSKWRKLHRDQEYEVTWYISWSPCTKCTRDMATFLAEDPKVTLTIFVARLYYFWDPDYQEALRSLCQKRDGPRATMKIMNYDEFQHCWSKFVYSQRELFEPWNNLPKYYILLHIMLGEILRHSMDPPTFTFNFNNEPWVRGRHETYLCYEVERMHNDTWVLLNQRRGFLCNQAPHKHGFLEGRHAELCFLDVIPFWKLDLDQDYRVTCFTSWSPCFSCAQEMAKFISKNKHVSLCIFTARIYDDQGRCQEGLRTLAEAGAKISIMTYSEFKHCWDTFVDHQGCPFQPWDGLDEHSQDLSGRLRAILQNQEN

Regarding `Cc1cccc(C)c1NC(=O)C(C)N` (stereo not drawn), the Potency entry in [1], in experiment [2], in experiment [3], in experiment [8], in experiment [9] and in experiment [10] was “inactive” in each case. Further, the viability change in [3] came to 3.48%. For the same molecule, the molecule was called inactive in [4], in experiment [5], in experiment [6] and in [7].

For the molecule `C=CCc1ccccc1OCC(O)CNC(C)C` (stereo not drawn), the Potency result in experiment [1], in [2], in [8] and in experiment [9] was “inactive” in each case. For the same molecule, the call in [4], in experiment [11], in experiment [12], in [5], in experiment [6] and in [7] was inactive.

For `COc1ccc2c(c1OC)C(=O)O[C@@H]2[C@H]1c2c(cc3c(c2OC)OCO3)CCN1C`, the Potency entry in experiment [1], in experiment [2] and in [8] was “inactive” throughout. Further, the molecule was classed as inactive in [5], in experiment [7] and in [13].

Turning to `C[C@@H](O)[C@H]1C(=O)N2C(C(=O)O)=C(SCCN=CN)C[C@H]12`, the Potency result in experiment [1], in experiment [2], in experiment [3], in experiment [8], in [9] and in [10] was “inactive” each time. In experiment [3], the viability change was -3.32%. The molecule was classed as inactive in experiment [4] and in experiment [7].

Turning to `Fc1ccc(C(c2ccc(F)cc2)N2CCN(C/C=C/c3ccccc3)CC2)cc1`, the Potency entry in [1] and in experiment [3] was “inactive” throughout. For the same molecule, in experiment [2], the Potency was 23.1 µM (active). Also, in experiment [3], the viability change was -8.46%. Further, the molecule was classed as inactive in experiment [4], in experiment [11], in experiment [5], in [6] and in experiment [7].

As to `C[C@]12CCC(=O)C=C1CC[C@@H]1[C@@H]2C(=O)C[C@@]2(C)[C@H]1CC[C@]2(O)C(=O)CO`, the Potency result in [1], in experiment [3], in [8], in experiment [9] and in experiment [14] was “inactive” each time. The viability change in experiment [3] stood at 8.98%. Further, the molecule was called inactive in [11], in experiment [12], in experiment [5], in [6] and in experiment [7].

In the case of `COc1cc(C(=O)OCCCN2CCCN(CCCOC(=O)c3cc(OC)c(OC)c(OC)c3)CC2)cc(OC)c1OC`, the Potency in [1] is 16.4 µM (active). In addition, the Potency entry in experiment [3] and in [8] was “inactive” in each case. Further, in [3], the viability change was -0.03%. The molecule was called inactive in experiment [4], in [11], in experiment [12], in experiment [5], in experiment [6] and in experiment [7]. Besides, the result in [13] was inactive.

Take `COCCc1ccc(OCC(O)CNC(C)C)cc1` (stereo not drawn): the Potency entry in experiment [1], in experiment [2], in experiment [3], in [8], in [9] and in experiment [10] was “inactive” throughout. In addition, in experiment [3], the viability change is -2.79%. Besides, the molecule was called inactive in experiment [11], in experiment [12], in experiment [5], in experiment [6] and in [7].

With `Nc1nc(N)c2nc(-c3ccccc3)c(N)nc2n1`, in [15], the activation is -0.0625% (inactive). In addition, the Potency entry in [3], in [8] and in experiment [10] was “inactive” each time. Besides, in experiment [3], the viability change was found to be 5.44%. The result in [11], in experiment [12], in experiment [7] and in [16] was inactive. Further, the figures for the Potency in experiment [14] and in [17] were 35.5 µM (active) and 44.7 µM (active), respectively.

As to `CCCCNC(=O)NS(=O)(=O)c1ccc(C)cc1`, the Potency result in experiment [1], in experiment [2], in [3], in experiment [8], in experiment [9] and in [10] was “inactive” throughout. Moreover, the viability change in experiment [3] was -5.96%. In addition, the molecule was called inactive in experiment [4], in [11], in [12], in [5], in [7] and in experiment [18].

Regarding `CCOC(=O)C1=C(C)NC(C)=C(C(=O)OC)C1c1cccc([N+](=O)[O-])c1` (stereo not drawn), the Potency entry in experiment [1], in [3] and in experiment [8] was “inactive” throughout. Besides, the viability change in experiment [3] is 9.17%. Further, the result in [4], in experiment [11], in experiment [12], in experiment [5], in experiment [6] and in [7] was inactive.
